In all, about 33,000 sequences were measured (“E-score (-0.5 to 0.5)”: median about -0.01, highest 2% from about 0.26 on). The full list was thinned out, with the highest values kept by preference.

Sequence of UniProt P13574 (P13574 whole entry, the tested form may be a part): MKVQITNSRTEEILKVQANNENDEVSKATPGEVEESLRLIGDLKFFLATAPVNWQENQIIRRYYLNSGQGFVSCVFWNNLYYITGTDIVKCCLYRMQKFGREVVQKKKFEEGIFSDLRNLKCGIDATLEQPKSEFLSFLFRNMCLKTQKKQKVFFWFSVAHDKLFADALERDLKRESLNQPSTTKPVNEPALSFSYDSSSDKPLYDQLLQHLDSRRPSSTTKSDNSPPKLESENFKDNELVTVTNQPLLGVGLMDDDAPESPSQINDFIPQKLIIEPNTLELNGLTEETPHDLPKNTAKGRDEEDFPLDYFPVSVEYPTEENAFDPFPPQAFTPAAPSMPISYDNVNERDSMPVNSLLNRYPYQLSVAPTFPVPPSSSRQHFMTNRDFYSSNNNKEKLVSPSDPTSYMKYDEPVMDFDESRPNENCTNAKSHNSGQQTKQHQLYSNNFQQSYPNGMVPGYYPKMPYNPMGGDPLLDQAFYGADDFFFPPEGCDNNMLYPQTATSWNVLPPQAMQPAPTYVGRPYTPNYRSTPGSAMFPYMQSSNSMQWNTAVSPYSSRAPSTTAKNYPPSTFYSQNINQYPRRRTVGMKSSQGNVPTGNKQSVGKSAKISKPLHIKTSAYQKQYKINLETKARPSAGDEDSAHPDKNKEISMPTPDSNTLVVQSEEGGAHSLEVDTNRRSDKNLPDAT

In this assay the target is Ste12 (UniProt P13574). Put plainly: PBM E-score (8-mer binding enrichment) (E-score (-0.5 to 0.5)); higher = stronger / more preferred TF binding. Particulars: protein concentration: 200 nM; construct: GST-DNA-binding domain. The protocol:
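Universal 'all 10-mer' protein binding microarrays (Agilent AMADID 015681) probed with GST-tagged S. cerevisiae TFs (full-length or DBD) made by in vitro transcription/translation (PURExpress), about 100-200 nM. Bound TF was detected with fluorescent anti-GST. Each ungapped 8-mer (which stands for itself and its reverse complement) is scored by the PBM enrichment score (E-score), a modified Wilcoxon-Mann-Whitney statistic from -0.5 to +0.5, computed with the Universal PBM Analysis Suite. Scale: above 0.35 generally sequence-specific binding.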
Turning to GAATGAGC, the “PBM E-score” value was determined as -0.0246.
On to GCCTATTA, for which the “PBM E-score” value was 0.0234.
Next, AGTAGAAC: -0.0785; ACGGTTTC: 0.2; CATTTTTA: 0.0631.
Next, ATTGAGAG: -0.0617; CAAAAACG: 0.177.
Next, AAAGTCGC: 0.282; GCAATCAA: 0.0398.
Turning to ACAGACTG, the “PBM E-score” value is 0.0359.
For the sequence AGTTTTAG, the “PBM E-score” value was found to be 0.12.
Next, AAATATGA: 0.308.
As for ATCTTCAC, the “PBM E-score” value amounted to 0.145.
Next, GGTTTTGA: 0.111.
With GCTGTGAA, the “PBM E-score” value came to -0.0834.
Next, AATTTCCG: 0.211; AAATTGTA: 0.048.
Next, GACTTGCC: -0.305.
Next, GAGATTGA: 0.0793; AGAAAAGA: 0.297.
ACATCCCT: the “PBM E-score” value was found to be -0.0649.
Next, GTTATAAA: 0.218.
Take CGTTAGGC: the “PBM E-score” value was -0.0275.
Next, GCGTTTCA: 0.476.
CCGATTTA: the “PBM E-score” value was determined as 0.199.
Next, CAAACAAC: 0.223; AGGGGCGG: 0.452; CCCTCCCC: 0.333.
Next, ATTTCATA: 0.124.
Next, ATCCCCGC: 0.249; CGTTTAGC: -0.0383.
Take ATAAATTC: the “PBM E-score” value worked out at 0.102.
Next, TCGTTGCA: -0.0015; AAAATTGT: 0.225.
Next, AGAGACAA: -0.154; CTGTTTAC: 0.0415.
Next, CGTTTCAA: 0.46; ATTTCAAG: 0.0717.
As to CAGACATA, the “PBM E-score” value was 0.0544.
As to CGTTTTGA, the “PBM E-score” value was 0.275.
Turning to AAGTAGTG, the “PBM E-score” value is -0.075.
Next, ATATCATC: 0.141.
Next, CACCTATC: 0.0217.
Next, CAGTTAAA: -0.00288; ATGGGAAT: -0.202.
Turning to AAAACATG, the “PBM E-score” value is 0.324.
On to CCCTCCTC, for which the “PBM E-score” value was 0.0435.
Next, ACGATTGA: 0.158; ACAGCTCG: -0.157.
Next, ACCCAAAA: 0.13.
Next, CGGTGAAA: 0.245; GGGGGGGA: -0.298; GTTCAGTA: -0.0836.
As to CTTTGACA, the “PBM E-score” value came to -0.0728.
Next, CGTGTTTC: 0.36; CAATATAG: 0.117.
Next, AAACACAG: 0.118.
Next, ATTTAAGG: 0.00576; GATTCATA: 0.00383; TAATCGAA: 0.185.
CGATCTCC: the “PBM E-score” value is -0.108.
Next, TAAAACGA: 0.134.
Next, ATTAATTA: 0.237.
Consider GAAACGAC, for which the “PBM E-score” value is 0.317.
Next, GGAAAAAC: 0.322.
With CCTCTTGC, the “PBM E-score” value was found to be 0.0254.
As for CTTTTATA, the “PBM E-score” value was 0.0308.
Next, ACTCTCCG: -0.0208.
Next, GGGATAAA: 0.271; ATTTTACG: 0.243.
For the sequence ATCGTCGG, the “PBM E-score” value stood at 0.00187.
Next, CAATGGGA: -0.134; GCGAGCCA: -0.0412; CCATCCCC: 0.0914.
Next, CGGCGAGA: -0.167; ACCTTATG: 0.0329; ACGTTGGC: -0.0145.
Next, CCGGGCAA: -0.0289; CACTGGAA: -0.101.
As to TACTGATA, the “PBM E-score” value stood at 0.198.
Next, CGGAAGAA: 0.0583; GCCTAAAA: -0.0428; CTAACAAA: 0.0819.
Next, ACTTATTA: 0.264; ACCGCCCT: -0.00709; ATAGGGCA: -0.109.
ATCTAAAT: the “PBM E-score” value was 0.172.
Take AACCACTA: the “PBM E-score” value was found to be -0.00019.
Next, AGGGTGGG: 0.35; TTATGAAA: 0.431; GAAATACA: -0.00127.
In the case of ATCCTCAA, the “PBM E-score” value came out at 0.00575.
Consider CTAGGGCA, for which the “PBM E-score” value was -0.159.
Next, ATAAAAGC: -0.00425; GGAAAACA: 0.177.
Next, GTTTGCAA: 0.186; ATTATTTA: 0.281; GATGAACA: 0.00898.
Next, ACACTGTC: -0.0374; AAATCTAC: 0.151.
On to CTTGGTTA, for which the “PBM E-score” value came to 0.052.
Take CAAATTAA: the “PBM E-score” value is 0.203.
For the sequence GCGTTACA, the “PBM E-score” value was found to be 0.139.
Next, TCAAAAGA: 0.202; ATTTGTTC: 0.266; CATGGCGG: -0.0453.
Next, GTCGCGAC: 0.389; GGCCACCA: 0.0635.
On to ATTTGTAA, for which the “PBM E-score” value is 0.288.
Next, GGTTACAA: 0.284; CCAAACGG: -0.0425.
Next, CTTTATAA: 0.153.

For the origin of these results see the supplement of paper PMC3334620.
